# Records with an inconclusive call do not appear. Unmarked numbers belong to inactive results. Activity calls are given as the source filed them. The call rests on the fitted dose curve; in most records, active means well fitted activation curve with a large enough effect; inconclusive means small, poorly fitted or top-dose-only effect; inactive means no such curve, though single readings can be large or run the other way.
# Test: Confirmation Concentration-Response Assay for Enhancers of SMN2 Splice Variant Expression
# Settings: HEK293 SMN2-exon7-luciferase splicing reporter, luminescence, 30-36 h; series mostly up to 22.7 µM; activation: at the top concentration
# Text: NIH Chemical Genomics Center [NCGC] NIH Molecular Libraries Probe Production centers Network [MLPCN] MLPCN Grant: R03 MH084179-01 Assay Submitter (PI): Elliot Androphy NCGC Assay Overview: Spinal muscular atrophy (SMA) is caused by insufficient levels of the survival motor neuron protein SMN. The SMN locus on chromosome 5q13 contains two inverted copies of SMN called SMN1 and SMN2 which are 99% identical at the amino acid level. SMN1 is a fully functional protein and SMN2 skips exon 7 90% of the time. Skipping of exon 7 produces non-functional protein product. 10% of the SMN2 protein includes exon 7 and is fully functional. In the SMA disease state, mutations in the SMN1 locus are the cause of the disease state. Because only 10% of SMN2 is of the fully functional form, it is not sufficient to overcome the deficiency produced by the loss of the SMN1 product. A therapy that either increase the amount of SMN2 product made or to increase the inclusion of exon 7 has been proposed for the treatment of SMA. We have designed an assay to identify small molecules that can increase the amount of functional SMN2 product by appending a luciferase reporter gene after the native SMN2 gene, such that inclusion of exon 7 in the expressed product places the luciferase sequence in frame, thus generating functional luciferase enzyme.
# NCGC Assay Protocol Summary: This screen utilizes a luciferase reporter gene assay, combining the promoter with the major portion of the native SMN2 cDNA (exons 1 -7, intron 8 , exon 8 fused to luciferase) stably expressed in HEK293 cells. Compounds that increase luciferase signal presumably enhance expression of the functional SMN2 splice variant. Passaging media contained DMEM w/ glutamax (+phenol red) 10% FCS, 1x pen/strep, 200 ug/ml hygro, 1x sodium pyruvate. Assay media contained DMEM w/ glutamax (-phenol red) 10% FCS, 1x pen strep, 1x pyruvate Sequence, Parameter, Value, Description (1) Cells, 5 uL, 2000 cells/well, 1536 TC treated White solid bottom plate (2) Time, 10-12 hours, 37C 5% CO2 (3) Compound, 23 nl, MLSMR Library (4) Control Compound, 23 nL, Sodium butyrate st 4.5mM (final) conc (5) Time, 30-36 hours, 37C 5% CO2 (6) Reagent, 3 ul, One Glo (TM) from Promega (7) Time, 5-15 minutes, Room temp (8) Detector, Viewlux: luminescent read, 60 second integration, high speed 2x binning Keywords: Spinal muscular atrophy, SMA, SMN2, high throughput screening, MLSMR, MLPCN, NIH Roadmap, qHTS and NCGC
Structure (SMILES),activation,Potency
O=C(C1CCN(c2nc3ccc(Br)cc3s2)CC1)N1CCC2(CC1)OCCO2,-4.36%,–
COc1ccc(CNC(=O)c2ccc(C(C)C)cc2)cc1,–,5.01 µM (active)
CCc1ccc2nc(N3CCC(C(=O)N4CCC5(CC4)OCCO5)CC3)sc2c1,7.5%,–
C[C@@H]1O[C@@H](O[C@H]2C[C@@H](O)[C@]3(CO)[C@H]4[C@H](O)C[C@]5(C)[C@@H](C6COC(=O)C6)CC[C@]5(O)[C@@H]4CC[C@]3(O)C2)[C@H](O)[C@H](O)[C@H]1O (some centres undefined),-43.8% [at 46.1 µM],–

# Reference: PubChem BioAssay AID1740 (National Center for Advancing Translational Sciences (NCATS), 2009)
